Source: PubChem BioAssay (NCATS)
Results filed as inconclusive are left out. Where a call stands in place of a potency, no number is given. Activity calls are given as the source filed them. The call rests on the fitted dose curve; in most records, active means well fitted curve in the direction sought with a large enough effect; inconclusive means small, poorly fitted or top-dose-only effect, or another doubt; inactive means no such curve, though single readings can be large; an effect the other way counts as inactive or inconclusive.

Columns and labels:
[1] = biological target: Voltage-gated inwardly rectifying potassium channel KCNH2 (Homo sapiens) (UniProt Q12809); test: qHTS Assay for Small Molecule Inhibitors of the Human hERG Channel Activity (AID 588834);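 further: lower thallium flux fluorescence means stronger hERG block; nearly all actives have a fitted effect of over 50% in size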; further: potency means the concentration at half of the fitted maximal effect
Sequence of Voltage-gated inwardly rectifying potassium channel KCNH2 (Homo sapiens) (Q12809 whole entry, looked up): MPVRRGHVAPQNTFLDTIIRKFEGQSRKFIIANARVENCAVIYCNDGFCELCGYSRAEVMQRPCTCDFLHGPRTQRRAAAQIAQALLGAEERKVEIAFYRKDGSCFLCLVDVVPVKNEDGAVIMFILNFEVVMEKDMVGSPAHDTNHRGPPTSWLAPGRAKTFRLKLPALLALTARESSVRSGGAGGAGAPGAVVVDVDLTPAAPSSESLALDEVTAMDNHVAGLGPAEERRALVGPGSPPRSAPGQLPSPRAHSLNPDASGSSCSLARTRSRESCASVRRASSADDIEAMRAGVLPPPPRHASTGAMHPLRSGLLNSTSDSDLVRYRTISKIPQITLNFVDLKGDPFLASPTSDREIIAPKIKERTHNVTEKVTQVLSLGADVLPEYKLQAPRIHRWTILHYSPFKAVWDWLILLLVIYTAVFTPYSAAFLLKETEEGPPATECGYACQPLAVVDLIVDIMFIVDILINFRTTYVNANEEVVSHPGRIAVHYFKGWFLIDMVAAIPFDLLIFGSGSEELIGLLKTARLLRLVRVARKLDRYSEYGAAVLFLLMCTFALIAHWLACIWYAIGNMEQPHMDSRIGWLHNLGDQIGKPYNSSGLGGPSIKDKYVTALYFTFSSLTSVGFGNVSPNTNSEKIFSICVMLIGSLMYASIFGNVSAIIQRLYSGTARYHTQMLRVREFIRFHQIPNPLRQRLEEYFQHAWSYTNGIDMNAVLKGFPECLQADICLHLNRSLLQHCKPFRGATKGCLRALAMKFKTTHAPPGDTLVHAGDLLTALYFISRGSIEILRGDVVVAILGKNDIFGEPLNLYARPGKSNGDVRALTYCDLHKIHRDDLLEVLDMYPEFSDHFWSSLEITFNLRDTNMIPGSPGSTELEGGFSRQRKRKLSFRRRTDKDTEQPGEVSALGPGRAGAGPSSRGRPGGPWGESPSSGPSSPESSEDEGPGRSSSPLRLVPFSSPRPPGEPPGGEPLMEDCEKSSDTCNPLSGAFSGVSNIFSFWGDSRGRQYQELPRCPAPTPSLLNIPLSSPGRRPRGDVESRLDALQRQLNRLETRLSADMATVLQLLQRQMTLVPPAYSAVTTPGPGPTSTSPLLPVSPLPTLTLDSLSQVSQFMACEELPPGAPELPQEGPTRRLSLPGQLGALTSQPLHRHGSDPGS
How it was run: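 hERG block measured as reduced thallium-dye (FluxOR) fluorescence after stimulation buffer addition, read over 2 min. Cells were hERG-BacMam-transduced U2OS exposed to compound ~10 min […]; concentration-response fitted with Hill equation for AC50.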

[2] = biological target: Luciferin 4-monooxygenase (Photinus pyralis) (UniProt P08659); test: Biochemical firefly luciferase enzyme assay for NPC (AID 624030);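 further: purified P. pyralis luciferase at 10 nM with luciferin and ATP substrate; series mostly up to about 59 µM; nearly all actives have a fitted effect of over 70% in size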
Sequence of Luciferin 4-monooxygenase (Photinus pyralis) (P08659 whole entry, looked up): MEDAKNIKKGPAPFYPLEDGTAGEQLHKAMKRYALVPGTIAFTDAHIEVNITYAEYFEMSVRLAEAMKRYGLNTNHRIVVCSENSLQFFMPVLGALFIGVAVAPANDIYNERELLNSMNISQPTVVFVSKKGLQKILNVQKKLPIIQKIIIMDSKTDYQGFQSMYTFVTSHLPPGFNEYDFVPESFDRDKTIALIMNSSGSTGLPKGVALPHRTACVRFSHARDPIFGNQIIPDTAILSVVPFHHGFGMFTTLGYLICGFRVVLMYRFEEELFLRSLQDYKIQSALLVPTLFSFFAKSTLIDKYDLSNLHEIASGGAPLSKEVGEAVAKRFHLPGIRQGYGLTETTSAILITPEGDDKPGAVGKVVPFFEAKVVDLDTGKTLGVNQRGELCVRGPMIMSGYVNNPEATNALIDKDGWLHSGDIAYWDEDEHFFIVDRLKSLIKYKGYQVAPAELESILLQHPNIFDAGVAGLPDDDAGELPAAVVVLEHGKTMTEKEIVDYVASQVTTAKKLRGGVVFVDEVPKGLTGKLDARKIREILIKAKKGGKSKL
How it was run: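 Purified P. pyralis luciferase at 10 nM in 50 mM Tris Acetate (final), luminescence read within 5 minutes of enzyme addition to compounds. Activity normalised to PTC124 versus DMSO; concentration-response curves classed by r2, magnitude and activity.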

[3] = S16 Schwann cell viability assay (CellTiter-Glo assay) (AID 624031); further: nearly all actives have a fitted effect of over 70% in size; further: potency means the concentration at half of the fitted maximal effect
How it was run: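 Native S16 rat Schwann cells, 500-750 cells/well in DMEM with 10% FBS, dosed with compound after overnight culture and incubated 24h at 37 degree Celsius/5% CO2. Viability by CellTiter-Glo luminescence; % activity normalized to no-cell wells and DMSO-treated cells.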

[4] = S16 Schwann cell PMP22 intronic element firefly luciferase assay (AID 624032); further: nearly all actives have a fitted effect of over 30% in size; further: potency means the concentration at half of the fitted maximal effect
How it was run: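 Rat S16 Schwann cells stably carrying firefly luciferase driven by a PMP22 intronic element, in 10% FBS, treated 24 h at 37 C. ONE-Glo luminescence normalized to PTC124 control and DMSO (0%); curves classed by r2, magnitude and activity.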

| Structure (SMILES) | Potency [1] | Potency [2] | Potency [3] | Potency [4] |
| --- | --- | --- | --- | --- |
| O=C1c2ccccc2C(=O)C1c1ccccc1 | inactive | inactive | inactive | inactive |
| OC(CCN1CCCCC1)(c1ccccc1)c1ccccc1 | 14.1 µM (active) | inactive | inactive | inactive |
| CCOC(=O)OC(C)OC1=C(C(=O)Nc2ccccn2)N(C)S(=O)(=O)c2ccccc21 (configuration not stated) | inactive | inactive |  |  |
| NC(CO)(CO)CO | inactive | inactive | inactive | inactive |
| CCC(C(=O)OCCN(CC)CC)c1ccccc1 (configuration not stated) | inactive | inactive | inactive | inactive |
| CC(C)=CCC1C(=O)N(c2ccccc2)N(c2ccccc2)C1=O | inactive | inactive | inactive | inactive |
| CN=C(NC#N)Nc1ccc(C2=NNC(=O)CC2C)cc1 (configuration not stated) | inactive | inactive | inactive | inactive |
| CCn1cc(C(=O)O)c(=O)c2cnc(N3CCCC3)nc21 | inactive | inactive | inactive | inactive |
| CCOC(=O)n1ccn(C)c1=S | inactive | inactive | inactive | inactive |
| CC(=O)OCC(=O)[C@@]1(OC(C)=O)[C@@H](C)C[C@H]2[C@@H]3C[C@H](F)C4=CC(=O)C=C[C@]4(C)[C@@]3(F)[C@@H](O)C[C@@]21C | inactive | inactive | inactive | inactive |
| CCN1CCCC1=O | inactive | inactive | inactive | inactive |
| C[C@H](O)C(=O)Nc1c(I)c(C(=O)NC(CO)CO)c(I)c(C(=O)NC(CO)CO)c1I | inactive | inactive | inactive | inactive |
| Cc1ncc(CSSCc2cnc(C)c(O)c2CO)c(CO)c1O | inactive | inactive | inactive | inactive |
| C[C@]12C=CC(=O)C=C1[C@@H](F)C[C@@H]1[C@@H]2[C@@H](O)C[C@@]2(C)[C@H]1CC[C@]2(O)C(=O)CO | inactive | inactive |  |  |
| O=C(CCN1CCC(c2ccccc2)C1)c1ccc2c(c1)OCCO2 (configuration not stated) | 15.8 µM (active) | inactive | 28.7 µM (active) | 25.6 µM (active) |
| c1ccc(-c2ccc(C(c3ccccc3)n3ccnc3)cc2)cc1 (configuration not stated) | 12.6 µM (active) | inactive | inactive | inactive |
| COCc1c(C(C)C)nc(C(C)C)c(/C=C/[C@@H](O)C[C@@H](O)CC(=O)O)c1-c1ccc(F)cc1 | inactive | inactive | inactive | 4.55 µM (active) |
| CCCCN1CCCC1C(=O)Nc1c(C)cc(C)cc1C (configuration not stated) | inactive | inactive | inactive | inactive |

| Structure (SMILES) | Potency [1] | Potency [2] | Potency [3] | Potency [4] |
| --- | --- | --- | --- | --- |
| CN1C(CCl)Nc2cc(Cl)c(S(N)(=O)=O)cc2S1(=O)=O (configuration not stated) | inactive | inactive | inactive | 0.161 µM (active) |
| Cc1c(C(C)C)c(=O)n(-c2ccccc2)n1C | inactive | inactive | inactive | inactive |
| CN1CCC[C@@H]1c1cccnc1 | inactive | inactive | inactive | inactive |
| Oc1ccc(Cl)c2cccnc12 | inactive | inactive | inactive |  |
| COc1cc(C(=S)N2CCOCC2)cc(OC)c1OC | inactive | inactive | inactive | inactive |
| CCOC(=O)/C=C(C)/C=C/C=C(C)/C=C/c1c(C)cc(OC)c(C)c1C | inactive | inactive | inactive |  |
| Cc1cc(O)c(C(C)C)cc1Cl | inactive | inactive | inactive | inactive |
| CN(C)CCOc1ccccc1Cc1ccccc1 | 3.55 µM (active) | inactive | inactive | inactive |
| COc1c2occc2c(OC)c2c(=O)cc(C)oc12 | inactive | inactive | inactive |  |
| CCN(CC)CCNC(=O)COc1ccc(Cl)cc1 | 14.1 µM (active) | inactive | inactive | inactive |
| C#C[C@]1(O)CC[C@H]2[C@@H]3CCc4cc(OC5CCCC5)ccc4[C@H]3CC[C@@]21C | inactive | inactive | 32.2 µM (active) |  |
| COC(=O)[C@@H]1CC2=CC(=O)CC[C@]2(C)[C@@]23O[C@@H]2C[C@@]2(C)[C@@H](CC[C@@]24CCC(=O)O4)[C@H]13 | inactive | inactive | inactive | inactive |
| Cc1c(N(C)CS(=O)(=O)O)c(=O)n(-c2ccccc2)n1C | inactive | inactive | inactive | inactive |
| CC(=O)c1ccc2c(c1)N(CCCN1CCC(CCO)CC1)c1ccccc1S2 | 1.26 µM (active) | inactive | inactive |  |
| CC(=O)N/N=C/c1ccc([N+](=O)[O-])o1 | inactive | inactive |  |  |
| O=C(OCCOCCO)c1ccccc1Nc1cccc(C(F)(F)F)c1 | inactive |  | inactive | inactive |
| Cc1c(C)n(CCN(C)C)c2ccc(C(=O)OCCN(C)C)cc12 | inactive |  | inactive | 32.2 µM (active) |
